In ChEMBL document CHEMBL3988442, “University of Dundee, Small-Polar-MMV Screening Library” (2021):
For part of these data: Results with a measured potency or affinity are listed apart.

How the values were obtained:
Set-up in all cases: scale not given: direction of the effect not stated beside the values
[1] = biological target: Protein translocase subunit SecA (Escherichia coli (strain K12)) (UniProt P10408); experiment: Assay to Identify E. coli SecA ATPase Inhibitors; type: functional; settings: 30 µM
Sequence of Protein translocase subunit SecA (Escherichia coli (strain K12)) (P10408 whole entry): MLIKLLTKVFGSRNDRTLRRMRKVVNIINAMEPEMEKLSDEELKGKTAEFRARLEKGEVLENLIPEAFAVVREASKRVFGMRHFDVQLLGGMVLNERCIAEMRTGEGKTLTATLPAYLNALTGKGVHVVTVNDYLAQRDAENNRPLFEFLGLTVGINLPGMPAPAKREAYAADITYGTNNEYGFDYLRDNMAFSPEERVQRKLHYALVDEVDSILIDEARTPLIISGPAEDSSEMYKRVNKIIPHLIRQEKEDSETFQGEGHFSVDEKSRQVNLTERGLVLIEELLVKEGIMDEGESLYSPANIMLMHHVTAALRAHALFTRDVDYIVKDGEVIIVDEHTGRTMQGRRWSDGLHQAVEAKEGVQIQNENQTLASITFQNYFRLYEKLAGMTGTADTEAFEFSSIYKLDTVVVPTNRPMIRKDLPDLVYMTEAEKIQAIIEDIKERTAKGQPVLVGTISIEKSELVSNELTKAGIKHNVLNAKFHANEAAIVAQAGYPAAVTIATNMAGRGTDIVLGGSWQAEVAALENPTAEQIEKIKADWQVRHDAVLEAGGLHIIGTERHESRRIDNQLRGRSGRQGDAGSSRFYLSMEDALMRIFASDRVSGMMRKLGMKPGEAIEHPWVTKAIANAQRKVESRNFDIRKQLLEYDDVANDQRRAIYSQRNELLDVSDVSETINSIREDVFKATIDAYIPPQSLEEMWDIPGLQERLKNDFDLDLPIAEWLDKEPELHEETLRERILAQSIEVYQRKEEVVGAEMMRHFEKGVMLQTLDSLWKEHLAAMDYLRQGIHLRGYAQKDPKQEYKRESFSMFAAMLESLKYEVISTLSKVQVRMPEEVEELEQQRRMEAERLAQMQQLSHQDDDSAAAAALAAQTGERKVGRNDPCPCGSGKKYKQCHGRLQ

[2] = biological target: T1, Ubiquitin-activating enzyme e1, putative (Leishmania donovani (strain BPK282A1)) (UniProt E9BSI1); experiment: Leishmania donovani Ubiquitin Activating Enzyme (LdE1); type: functional; settings: 30 µM
T1 sequence (whole entry): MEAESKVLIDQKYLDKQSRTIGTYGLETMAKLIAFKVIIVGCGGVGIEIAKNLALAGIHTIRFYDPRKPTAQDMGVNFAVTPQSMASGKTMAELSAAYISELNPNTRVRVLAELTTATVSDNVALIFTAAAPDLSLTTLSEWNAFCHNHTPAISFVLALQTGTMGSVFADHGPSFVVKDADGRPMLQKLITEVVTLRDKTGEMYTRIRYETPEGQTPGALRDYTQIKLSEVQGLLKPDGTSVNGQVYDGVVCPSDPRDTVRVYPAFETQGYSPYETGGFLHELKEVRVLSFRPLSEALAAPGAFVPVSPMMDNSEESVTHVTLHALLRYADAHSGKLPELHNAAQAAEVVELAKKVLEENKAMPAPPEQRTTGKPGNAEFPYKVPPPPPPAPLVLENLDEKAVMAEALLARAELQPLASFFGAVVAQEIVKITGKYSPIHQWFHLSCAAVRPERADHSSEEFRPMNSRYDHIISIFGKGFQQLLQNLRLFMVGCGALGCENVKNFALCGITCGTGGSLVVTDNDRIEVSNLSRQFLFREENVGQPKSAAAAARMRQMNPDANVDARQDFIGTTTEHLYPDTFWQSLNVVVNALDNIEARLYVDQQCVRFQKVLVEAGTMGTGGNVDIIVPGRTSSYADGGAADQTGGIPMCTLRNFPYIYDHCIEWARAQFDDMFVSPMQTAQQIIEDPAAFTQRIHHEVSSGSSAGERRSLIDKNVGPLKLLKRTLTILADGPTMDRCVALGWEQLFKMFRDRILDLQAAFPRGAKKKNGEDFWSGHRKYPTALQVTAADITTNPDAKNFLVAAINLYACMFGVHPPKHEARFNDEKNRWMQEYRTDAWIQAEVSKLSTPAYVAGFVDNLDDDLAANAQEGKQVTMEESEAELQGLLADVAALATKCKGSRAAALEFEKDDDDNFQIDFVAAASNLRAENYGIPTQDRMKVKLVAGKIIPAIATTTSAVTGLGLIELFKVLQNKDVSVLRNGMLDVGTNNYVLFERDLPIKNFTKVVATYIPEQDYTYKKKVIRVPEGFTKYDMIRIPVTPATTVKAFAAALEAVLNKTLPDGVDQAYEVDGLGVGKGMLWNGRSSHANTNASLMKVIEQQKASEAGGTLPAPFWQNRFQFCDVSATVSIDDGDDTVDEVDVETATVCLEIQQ

[3] = biological target: T2, Aspartate--tRNA(Asp/Asn) ligase (Mycobacterium tuberculosis (strain ATCC 25618 / H37Rv)) (UniProt P9WFW3); experiment: Assay for Asp RNA synthetase-1 from Mycobacterium tuberculosis; type: functional; settings: 30 µM; further: in the data most compounds retested in dose-response had high values
T2 sequence (whole entry): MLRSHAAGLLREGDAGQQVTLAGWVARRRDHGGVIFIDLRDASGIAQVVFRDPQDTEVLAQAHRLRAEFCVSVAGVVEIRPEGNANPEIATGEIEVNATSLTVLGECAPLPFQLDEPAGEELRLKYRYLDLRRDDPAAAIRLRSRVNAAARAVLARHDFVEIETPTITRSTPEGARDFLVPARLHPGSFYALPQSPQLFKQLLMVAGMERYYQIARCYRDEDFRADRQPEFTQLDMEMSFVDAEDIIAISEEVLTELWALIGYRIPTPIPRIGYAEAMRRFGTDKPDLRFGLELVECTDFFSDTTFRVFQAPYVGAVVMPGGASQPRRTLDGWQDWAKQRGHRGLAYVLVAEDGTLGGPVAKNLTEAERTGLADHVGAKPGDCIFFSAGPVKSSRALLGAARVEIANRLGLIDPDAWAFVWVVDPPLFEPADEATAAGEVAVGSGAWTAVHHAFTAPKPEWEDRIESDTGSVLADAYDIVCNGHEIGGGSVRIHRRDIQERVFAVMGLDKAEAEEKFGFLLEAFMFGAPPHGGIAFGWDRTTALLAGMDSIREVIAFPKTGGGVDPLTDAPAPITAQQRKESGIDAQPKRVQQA

[4] = biological target: Sialic acid-binding Ig-like lectin 9 (Homo sapiens) (UniProt Q9Y336); experiment: Hs-Siglec9 ALPHAscreen SOP 20170721; settings: 10 µM
Sequence of Sialic acid-binding Ig-like lectin 9 (Homo sapiens) (Q9Y336 whole entry): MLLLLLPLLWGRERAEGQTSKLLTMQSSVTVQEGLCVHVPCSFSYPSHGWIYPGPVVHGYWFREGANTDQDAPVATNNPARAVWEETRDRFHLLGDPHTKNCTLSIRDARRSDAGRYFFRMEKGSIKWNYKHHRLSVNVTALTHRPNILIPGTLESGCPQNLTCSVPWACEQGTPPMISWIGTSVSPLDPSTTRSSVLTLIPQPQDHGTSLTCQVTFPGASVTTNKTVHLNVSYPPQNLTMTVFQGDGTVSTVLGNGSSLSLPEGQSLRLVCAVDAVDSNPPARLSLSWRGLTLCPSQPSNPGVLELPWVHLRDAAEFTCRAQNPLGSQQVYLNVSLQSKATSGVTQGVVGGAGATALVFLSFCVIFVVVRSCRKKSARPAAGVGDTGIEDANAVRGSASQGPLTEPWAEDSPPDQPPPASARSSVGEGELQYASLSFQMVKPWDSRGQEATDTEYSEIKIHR

Trypanosoma cruzi = experiment: Trypanosoma cruzi phosphomannomutase and mannose-1-phosphate guanylyltransferase assay; type: functional; settings: 10 µM
[5] = biological target: T3, Arginase-2, mitochondrial (Homo sapiens) (UniProt P78540); experiment: in vitro enzyme assay to detect the production of urea directly proportional to the activity of Arginase II; type: functional; settings: 33.3 µM; further: in the data most compounds retested in dose-response had high values
T3 sequence (whole entry): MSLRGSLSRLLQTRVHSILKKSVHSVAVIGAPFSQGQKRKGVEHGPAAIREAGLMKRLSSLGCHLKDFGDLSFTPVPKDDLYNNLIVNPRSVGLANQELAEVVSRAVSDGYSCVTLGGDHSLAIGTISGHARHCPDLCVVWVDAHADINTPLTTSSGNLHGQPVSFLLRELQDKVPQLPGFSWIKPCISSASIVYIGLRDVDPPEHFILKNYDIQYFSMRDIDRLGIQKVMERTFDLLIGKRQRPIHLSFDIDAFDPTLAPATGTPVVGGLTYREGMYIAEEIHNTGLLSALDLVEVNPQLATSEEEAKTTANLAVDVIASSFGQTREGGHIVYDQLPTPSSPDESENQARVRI

[6] = biological target: T4, Proteasome subunit beta (Trypanosoma cruzi) (UniProt O96673); experiment: Trypanosoma cruzi proteasome chymotrypsin-like activity (TcProtChymo) assay.; further: in the data most compounds retested in dose-response had high values; type: functional; settings: 9.37 µM
T4 sequence (whole entry): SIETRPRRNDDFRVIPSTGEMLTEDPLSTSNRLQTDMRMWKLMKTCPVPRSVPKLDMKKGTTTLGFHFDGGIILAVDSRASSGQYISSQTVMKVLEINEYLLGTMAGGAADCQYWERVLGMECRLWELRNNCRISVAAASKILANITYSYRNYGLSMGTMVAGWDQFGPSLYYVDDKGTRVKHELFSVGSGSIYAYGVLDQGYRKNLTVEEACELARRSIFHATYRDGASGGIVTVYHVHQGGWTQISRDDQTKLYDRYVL

Homo sapiens = species on record: Homo sapiens; experiment: To identify inhibition of the IFN signalling (Jak-Stat) pathway via expression of an eGFP reporter gene under the control of an IFN-stimulated response element (ISRE) containing MxA promoter.; type: functional; settings: 30 µM
[7] = biological target: Shiga toxin 2 (Escherichia coli O157:H7) (UniProt P09385+P09386); experiment: E. coli 0.157:H7 Shiga Toxin SOP - stx2 screening assay; type: functional; settings: 30 µM
[8] = biological target: T5, Tyrosyl-tRNA synthetase, putative (Trypanosoma cruzi (strain CL Brener)) (UniProt Q4DSP6); experiment: Trypanosoma cruzi tyrosyl tRNA synthetase (TcYRS) _High Tyrosine SOP; type: functional; settings: 30 µM; further: in the data most compounds retested in dose-response had high values
T5 sequence (whole entry): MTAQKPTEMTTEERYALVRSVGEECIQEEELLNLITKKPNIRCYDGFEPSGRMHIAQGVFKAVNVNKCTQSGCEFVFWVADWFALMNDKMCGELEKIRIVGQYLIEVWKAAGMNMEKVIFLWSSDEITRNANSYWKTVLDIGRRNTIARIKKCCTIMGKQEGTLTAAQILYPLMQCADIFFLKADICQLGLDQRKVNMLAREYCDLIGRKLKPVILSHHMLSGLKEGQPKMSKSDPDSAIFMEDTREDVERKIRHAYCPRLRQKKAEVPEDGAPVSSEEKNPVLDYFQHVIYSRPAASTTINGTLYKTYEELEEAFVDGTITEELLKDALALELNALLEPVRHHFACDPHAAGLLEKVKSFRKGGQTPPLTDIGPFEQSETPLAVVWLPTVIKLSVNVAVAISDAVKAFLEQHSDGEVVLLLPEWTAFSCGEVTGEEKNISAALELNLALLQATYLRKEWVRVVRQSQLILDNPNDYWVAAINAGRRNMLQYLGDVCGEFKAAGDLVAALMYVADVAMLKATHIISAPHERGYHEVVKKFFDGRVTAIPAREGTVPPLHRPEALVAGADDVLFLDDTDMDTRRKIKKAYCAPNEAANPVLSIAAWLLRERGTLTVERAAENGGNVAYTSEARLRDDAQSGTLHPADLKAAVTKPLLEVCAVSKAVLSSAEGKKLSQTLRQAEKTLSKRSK

[9] = biological target: T5, Tyrosyl-tRNA synthetase, putative (Trypanosoma cruzi (strain CL Brener)); experiment: Trypanosoma cruzi tyrosyl tRNA synthetase (TcYRS) SOP; type: functional; settings: 30 µM
[10] = biological target: Chromo domain-containing protein 1 (Saccharomyces cerevisiae (strain ATCC 204508 / S288c) (Baker's yeast)) (UniProt P32657); experiment: ScCHD-1 Enzyme Inhibition Assay; type: functional; settings: 30 µM; further: in the data most compounds retested in dose-response had high values
Sequence of Chromo domain-containing protein 1 (Saccharomyces cerevisiae (strain ATCC 204508 / S288c) (Baker's yeast)) (P32657 whole entry, the tested form may be a part): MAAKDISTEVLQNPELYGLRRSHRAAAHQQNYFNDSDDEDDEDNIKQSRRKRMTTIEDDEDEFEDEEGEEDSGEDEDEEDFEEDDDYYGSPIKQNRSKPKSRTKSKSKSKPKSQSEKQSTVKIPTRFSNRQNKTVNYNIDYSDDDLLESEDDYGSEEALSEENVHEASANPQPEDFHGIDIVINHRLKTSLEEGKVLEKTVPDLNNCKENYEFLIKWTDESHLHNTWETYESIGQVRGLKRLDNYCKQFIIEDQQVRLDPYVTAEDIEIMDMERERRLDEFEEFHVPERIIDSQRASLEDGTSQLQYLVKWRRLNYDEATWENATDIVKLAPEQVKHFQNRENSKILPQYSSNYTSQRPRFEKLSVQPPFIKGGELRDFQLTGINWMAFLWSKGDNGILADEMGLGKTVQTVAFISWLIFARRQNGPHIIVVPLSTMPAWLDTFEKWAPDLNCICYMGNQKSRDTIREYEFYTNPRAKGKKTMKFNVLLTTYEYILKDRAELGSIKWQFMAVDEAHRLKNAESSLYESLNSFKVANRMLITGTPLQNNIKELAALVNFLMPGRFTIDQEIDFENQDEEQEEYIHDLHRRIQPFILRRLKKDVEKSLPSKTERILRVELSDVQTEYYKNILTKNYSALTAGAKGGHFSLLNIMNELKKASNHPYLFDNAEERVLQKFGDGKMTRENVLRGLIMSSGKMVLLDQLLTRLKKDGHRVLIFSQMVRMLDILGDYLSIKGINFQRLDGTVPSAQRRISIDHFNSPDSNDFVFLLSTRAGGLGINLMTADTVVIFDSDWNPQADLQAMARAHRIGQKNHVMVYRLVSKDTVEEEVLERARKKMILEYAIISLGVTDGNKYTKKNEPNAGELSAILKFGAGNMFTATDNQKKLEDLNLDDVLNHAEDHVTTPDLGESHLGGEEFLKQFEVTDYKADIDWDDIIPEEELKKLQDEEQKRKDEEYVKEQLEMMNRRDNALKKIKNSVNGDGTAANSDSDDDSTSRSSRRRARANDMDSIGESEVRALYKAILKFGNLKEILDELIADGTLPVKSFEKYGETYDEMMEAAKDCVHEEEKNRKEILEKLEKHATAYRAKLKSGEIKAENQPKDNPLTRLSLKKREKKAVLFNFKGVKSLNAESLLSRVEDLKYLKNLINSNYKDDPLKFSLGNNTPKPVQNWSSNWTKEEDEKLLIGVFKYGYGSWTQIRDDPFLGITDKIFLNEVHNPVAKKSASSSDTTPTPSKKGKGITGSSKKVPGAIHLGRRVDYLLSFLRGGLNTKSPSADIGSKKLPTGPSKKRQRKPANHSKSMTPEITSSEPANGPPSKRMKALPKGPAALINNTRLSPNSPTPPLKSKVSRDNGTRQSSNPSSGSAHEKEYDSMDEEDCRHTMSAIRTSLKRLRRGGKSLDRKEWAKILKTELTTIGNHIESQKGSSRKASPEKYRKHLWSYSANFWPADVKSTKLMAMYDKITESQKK

Compound	Percent Effect [1] [%]	Percent Effect [2] [%]	Percent Effect [3] [%]	Percent Effect [4] [%]	Percent Effect (Trypanosoma cruzi) [%]	Percent Effect [5] [%]	Percent Effect [6] [%]	Percent Effect (Homo sapiens) [%]	Percent Effect [7] [%]	Percent Effect [8] [%]	Percent Effect [9] [%]	Percent Effect [10] [%]
Cc1cccc(CN2C(=O)C[C@H]3[C@@H]2CCN3CC2CC2)n1	-1.8	-22.1	3.32	2.35	0.563	1.83	12.3	-5.79	4.71	12.6	12.5	-5.44
O=C1N(Cc2cccnc2)CCC12CCCNC2 (centres undefined)	-3.76	16.9	2.62	-3.98	-3.19	0.913	20	34	7.06	1.93	2.5	-10.7
c1ccc(N2CCCC3(CCN(Cc4nccs4)C3)C2)nc1 (centres undefined)	-1.98	14.3	-1.46	3.73	0.75	-5.94	18.4	4.2	7.26	10.6	20	-11.5
CCc1cnc(N2CC3(CCN(Cc4ccsc4)C3)C2)nc1	-5.86	3.9	14.2	-1.39	-7.3	0	9.27	12.9	-11	8.95	2.56	-4.35
Cc1noc(C)c1CN1CCCC2(CCN(C(=O)CC3CC3)C2)C1 (centres undefined)	-8.86	3.9	1.46	3.29	-0.375	2.74	1.97	12.4	-4.85	1.93	-10	-8.2
CC[C@H]1N(C)CCC[C@]12CCC(=O)N2Cc1ccncc1	-1.96	32.5	0.228	0.456	1.69	-1.83	14.3	16.7	-15.6	7.73	10	-8.84
Fc1cnc(N2CCCC3(CCN(Cc4ccsc4)C3)C2)nc1 (centres undefined)	-5.76	3.9	9.59	-1.26	3.02	-5.26	8.56	-2.16	-9.72	6.84	7.69	14.2
